Reference: PubChem BioAssay AID651789 (National Center for Advancing Translational Sciences (NCATS), 2012)
Results filed as inconclusive are left out. Calls of active or inactive are those of the source. The call rests on the fitted dose curve; in most records, active means well fitted inhibition curve with a large enough effect; inconclusive means small, poorly fitted or top-dose-only effect; inactive means no such curve, though single readings can be large or run the other way.

Experiment: Acumen qHTS Assay for Inhibitors of the mTORC1 Signaling Pathway in WT MEF Cells: Hit Validation; further: nearly all actives have a fitted effect of over 60% in size;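 on activity change, negative = inhibition: percent of cells above a cutoff set by 7.5 nM rapamycin treated wells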
Details: Acumen imaging; series mostly up to 37.3 µM; activity change, negative = inhibition: at the top concentration
Text: The mammalian target of rapamycin (mTOR) is an intracellular serine/threonine kinase Aberrant regulation of mTOR signaling plays a causative role in a number of human diseases, including cancer, benign tumors such as lymphangioleiomyomatosis (LAM) and Tuberous Sclerosis Complex (TSC), and metabolic diseases such as diabetes and obesity. This project aims to identify inhibitors of ribosomal protein S6 (rpS6) phosphorylation. The phosphorylation of rpS6 is a key event downstream of mTOR activation. The assay uses a phospho-specific antibody of phospho-rpS6 to detect inhibitors of mTOR activation. Mutations in the Tsc1 and Tsc2 genes are the underlying genetic lesions responsible for TSC, causing constitutive activation of the mTORC1 pathway and leading to profound effects on cell metabolism. Aberrant metabolism in cancer has recently received significant attention as a target to develop therapeutic agents in the treatment of cancer.1 As Tsc2-/- cells have lost the ability to respond to energy and growth factor deprivation, these cells are unable to properly down regulate cellular biosynthetic processes in response to metabolic stress, and are thus extremely sensitive to glucose deprivation-induced death.2 A central goal of this project is to explore the unique cell survival and metabolic properties of cells with Tsc1 or Tsc2 by screening for compounds that selectively target the Tsc2-/- MEFs by screening both Tsc2-/- and WT MEF cell lines. We hope to better understand these aspects of TSC physiology in order to exploit them for therapeutic benefit.
NIH Molecular Libraries Probe Production Centers Network [MLPCN]
NIH Chemical Genomics Center [NCGC]
Assay Submitter (PI): Blenis, John; Harvard University
For quantitative high throughput analysis of mTORC1 signaling, we developed a cell-based assay for immuno-fluorescence based detection of rpS6 phosphorylation on the Acumen Explorer that will be used a platform for the primary small molecule screen. Mouse embryonic fibroblasts (MEFs) are cultured in 1536-well plates using DMEM + 10% FBS. Twenty-four hrs after plating, test compounds (solubilized in DMSO) are delivered and incubated with the cells for 24 hrs at 37 degree Celsius. Following the incubation, media with compound is aspirated and the cells are fixed in 4% paraformaldehyde (PFA) containing PBS + 0.2% TX-100. Next, PFA is aspirated, cells are washed two times with PBS plus 0.2% TX-100 and the cells are blocked for 1 hr at room temperature (blocking buffer: LiCOR Blocking Buffer plus 0.2% TX-100). This is followed by aspiration and staining with Alexa-488 conjugated-phospho-rpS6 Ser235/236 antibody for 2 hours at room temperature (Cell Signaling Technology # 4803, 1:50 dilution in blocking buffer). Cells are washed two times with PBS plus 0.2% TX-100, and stained with 10 uM propidium iodide (PI) for 20-25 minutes for cell number measurement (1:500 dilution of Hoescht staining is also added for IN Cell imaging). The plates are scanned on the Acumen Explorer laser scanning instrument (TTP Labtech) using the 488nm laser for simultaneous excitation of the Alexa-488 and PI. […] Fluorescence emission from the PI stain is selected using a 575-640 nm band pass filter. The normalized phospho-S6 staining is calculated as the ratio of the integrated Alexa 488 intensity divided by the integrated PI intensity for the single concentration rapamycin control (7.5 nM) and DMSO columns. […] Inhibition of the pathway is defined based on the normalized phospho-S6 intensity in rapamycin treated cells. Active cells are defined as those with a normalized phospho-S6 staining above this threshold, and each treatment is reported as the % positive cells in the well, where thresholds are defined by selecting wells with the highest and lowest signal and differentiating between the % non-active and % active populations. In addition to the pathway specific phospho-S6 endpoint, the number of PI stained cells from the Acumen is recorded as a measure of cell viability. […]
Potency means the concentration at half of the fitted maximal effect.

Row | SMILES | Potency | activity change, negative = inhibition
1 | CCOc1ccc(NC(=O)CSc2oc(-c3ccccc3)nc2S(=O)(=O)c2ccc(Cl)cc2)cc1 | 3690 nM (active) | 
2 | CCN(CC)C(=O)c1ccc(NC(=O)CCn2nc(-c3ccc(C)cc3)c3ccccc3c2=O)cc1 |  | 33.8% (inactive)
3 | Cc1ccc(-n2c(/C=C/c3ccc(Br)s3)nc3ccccc3c2=O)cc1C |  | -27.4% (inactive)
4 | CCCOC(=O)c1c(C)oc2c1cc(NS(=O)(=O)c1ccc(OCC)cc1)c1ccccc12 | 656 nM (active) | 
5 | Cc1ccccc1-n1c(/C=C/c2c(C)[nH]c3ccccc23)nc2ccccc2c1=O | 1850 nM (active) | 
6 | CCOc1ccc(CN(CCc2ccc3c(c2)OCO3)Cc2ccc(C)cc2)cc1 |  | -17.6% (inactive)
7 | CCOc1ccc(N(C(C)C(=O)Nc2cc(Cl)ccc2OC)S(C)(=O)=O)cc1 (stereo not drawn) | 3690 nM (active) | 
8 | O=C(Nc1ccon1)c1cccn(Cc2cccc(Cl)c2)c1=O |  | 3.6% (inactive)
9 | Cc1cccc(CN2CCc3nc(N4CCN(c5ccccn5)CC4)ncc3C2)c1 |  | 21.3% (inactive)
10 | CN[C@@H]1C[C@@]2(C)O[C@@H]([C@@H]1OC)n1c3ccccc3c3c4c(c5c6ccccc6n2c5c31)C(=O)NC4 | 32.5 nM (active) | 
11 | Cc1ccccc1-n1c(/C=C/c2ccccc2F)nc2ccccc2c1=O |  | 14.5% (inactive)
12 | CCN(CC)CCSc1nc2ccccc2c(=O)n1-c1ccc(Cl)cc1 |  | 0.87% (inactive)
13 | Cc1ccccc1-c1nc(CN2C(=O)CN=C(c3ccccc3)c3ccccc32)c(C)o1 |  | -21.4% (inactive)
